CYP2C9 inh: blocks human cytochrome P450 2C9. P11712. CYP2C9 Supersomes, luciferin-H conversion, luminescence. inhibition, % at 5 µM. actives 20% (n = 96,000);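 active means blocking of liver enzyme CYP2C9 beyond about 50% at 5 µM, limit read from the data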
CYP2C9 act: CYP2C9 (human) activation; actives 1.4% (n = 96,000); recombinant CYP2C9, luciferin-H conversion, luminescence; stronger effect = higher value; factor 1 = untreated enzyme, 0 = blocked; P11712; activation factor at 5 µM;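 active means activation factor of 2 or more for CYP2C9 at a 5 µM dose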
CYP2C19 act: increases human CYP2C19 enzyme activity | AID 1025 | 96,000 tested, under 10 active | recombinant CYP2C19, luciferin-H EGE luminescence; stronger effect = higher value; 0 = fully inhibited enzyme, 1 = untreated enzyme | activation factor at 5 µM;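 active means activation factor of at least 2 at 5 µM in the primary screen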
Target sequence (P33261 whole entry, looked up): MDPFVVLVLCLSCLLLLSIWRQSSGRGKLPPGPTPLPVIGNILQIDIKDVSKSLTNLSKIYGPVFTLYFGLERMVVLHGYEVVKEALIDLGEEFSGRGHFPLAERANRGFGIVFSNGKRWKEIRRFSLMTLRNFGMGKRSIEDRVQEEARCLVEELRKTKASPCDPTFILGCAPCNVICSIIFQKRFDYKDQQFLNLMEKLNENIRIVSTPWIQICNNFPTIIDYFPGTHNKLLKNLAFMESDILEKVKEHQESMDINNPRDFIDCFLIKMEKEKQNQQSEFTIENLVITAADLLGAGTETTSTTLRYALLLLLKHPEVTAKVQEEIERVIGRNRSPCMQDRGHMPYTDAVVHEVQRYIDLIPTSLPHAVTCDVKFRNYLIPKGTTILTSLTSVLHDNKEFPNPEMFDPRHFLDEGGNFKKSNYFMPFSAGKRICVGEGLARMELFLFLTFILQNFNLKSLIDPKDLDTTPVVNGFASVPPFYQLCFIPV
CYP2C19 inhib: blocks human cytochrome P450 2C19; inhibition, % at 5 µM; CYP2C19 Supersomes, luciferin-H EGE luminescence, 30 min; actives 21% (n = 96,000);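 active means CYP2C19 inhibition above a set limit at 5 µM in the primary screen, cut at about 50% in these data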
Cav32 inh: blocks human Cav3.2 T-type calcium channel; O95180; Cav3.2-expressing cells, Fluo-4 calcium fluorescence FDSS; stronger effect = lower value; B-score at 10 µM; actives 4% (n = 100,000);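 active means single-dose well whose peak fluorescence ratio is a statistical outlier from its plate by either plate-standardised score or position-corrected B-score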
Numbers stand for hits; 0 = inactive; - = not tested or not shown. This is a sample that favours compounds with a hit; in the whole collection about 27% have one here.

SMILES | CYP2C9 inh | CYP2C9 act | CYP2C19 act | CYP2C19 inhib | Cav32 inh
O=C(Nc1ccccc1)N(CCCN1CCOCC1)Cc1ccccc1F | 0 | 0 | 0 | 0 | 0
CCOC(=O)c1c(C)oc2c1c(C(c1ccncc1)N1CCOCC1)c(O)c1ccccc12 (stereo not given) | 97.4 | 0 | 0 | 97.7 | 0
CCc1ccc(N(CC(=O)NC)S(C)(=O)=O)cc1 | 0 | 0 | 0 | 0 | 0
CC(SCc1ccccc1)C(=O)Nc1ccc2c(c1)OCO2 (stereo not given) | 73 | 0 | 0 | 98 | 0
O=C(NC1CCCCC1)c1ccccc1NC(=O)C1CC(=O)N(c2ccc(Cl)cc2)C1 (stereo not given) | - | - | - | - | 0
Cc1cccc(OCCCC(=O)Nc2ccc3c(c2)OCO3)c1 | 54 | 0 | 0 | 69 | 0
CCOC(=O)c1c(-c2ccc(C)o2)csc1NC(=O)CN1CCN(CC)CC1 | 0 | 0 | 0 | 0 | 0
CC1(C)CC(=O)C(C=Nc2ccc(O)cc2)=C(O)C1 | 0 | 0 | 0 | 0 | 0
CC(C)CC(CO)N1CCN(C(=O)c2cccc(C(F)(F)F)c2)CCC1=O (stereo not given) | - | - | - | - | 0
CCSc1nnc(NC(=O)CSc2nnc(-c3c[nH]c4ccccc34)n2C)s1 | 76 | 0 | 0 | 0 | 0
CCN(CC)S(=O)(=O)c1ccc(OCC(=O)NCc2ccccc2)cc1 | 67.1 | 0 | 0 | 0 | 0
CCOC(=O)N1CCN(C(=O)C2CCN(S(=O)(=O)c3c(C)cc(C)cc3C)CC2)CC1 | 0 | 3.4 | 0 | 0 | 0
Nc1nc(SCC(=O)NCC2CCCO2)n[nH]1 (stereo not given) | 0 | 0 | 0 | 0 | 0
CCOC(=O)c1ccc(NC(=O)NC2CCN(CC(=O)NCc3ccc4c(c3)OCO4)CC2)cc1 | 0 | 0 | 0 | 0 | 0
Cc1nc(SCC(=O)NC(=O)NCc2ccccc2)nc(C)c1C | 0 | 0 | 0 | 59 | 0
Cc1ccc(-n2nc(C)cc2NC(=O)c2ccc(C)s2)cc1 | 0 | 0 | 0 | 76.3 | 0
COc1cccc(-c2nc3ccccc3c(=O)o2)c1 | 0 | 0 | 0 | 0 | 0
CCOc1ccccc1/C=c1\sc2ncnn2c1=O | 0 | 2.2 | 0 | 0 | 0
Cc1sc2ncnc(SCC(=O)c3ccc(Cl)s3)c2c1C | 0 | 0 | 0 | 0 | -
Cn1cc(SCC(=O)Nc2nccs2)c2ccccc21 | 0 | 0 | 0 | 64 | 0
COc1ccc(S(=O)(=O)n2cnc3cc(C)c(C)cc32)cc1 | 87.3 | 0 | 0 | 95.5 | 0
CCOC(=O)C1CCN(S(=O)(=O)C(F)(F)c2nc3ccccc3s2)CC1 | 64.7 | 0 | 0 | 95.4 | 0
CCn1c(Sc2ccc(N)cc2Cl)nc2ccccc21 | 0 | 2.3 | 0 | 87 | 0
O=S(=O)(/N=C(/c1ccc(Cl)cc1)N1CCOCC1)c1ccc(Cl)cc1 | 0 | 0 | 0 | 0 | 0
Cc1cc(C)nc(SCc2nnc(SCC(=O)Nc3ccc(Cl)c(C(F)(F)F)c3)o2)n1 | 0 | 0 | 0 | 0 | 0
SMILES | CYP2C9 inh | CYP2C9 act | CYP2C19 act | CYP2C19 inhib | Cav32 inh
CC(C)CNC(=O)COC(=O)CCC(=O)c1ccc(F)cc1 | 0 | 0 | 0 | 0 | 0
CC1(c2nnc(-c3cccc(Cl)c3)o2)CC(c2cccnc2)=NO1 (stereo not given) | - | - | - | - | 0
Cc1cc(C#N)c(C)n1-c1cc(C(F)(F)F)ccc1N1CCOCC1 | 0 | 0 | 0 | 99.4 | 0
O=C(OCCNC(=O)c1ccc2ccccc2n1)c1cccnc1 | 66 | 0 | 0 | 90 | 0
Cc1cc(C)nc(/N=C(\N)C2=C(O)CC(C)(C)CC2=O)n1 | 0 | 0 | 0 | 0 | 0
CCCNC(=O)NCCc1ccncc1 | 0 | 0 | 0 | 0 | 0
CCOP(=O)(OCC)c1nc(/C=C/c2ccccc2)oc1NCc1ccc(OC)cc1 | 78.4 | 0 | 0 | 97.8 | -5.63
Cc1cccc(NC(=O)CCCN2C(=O)c3cccc4cccc(c34)C2=O)c1 | 0 | 0 | 0 | 0 | 0
O=C(Nc1ncc(Cc2cc(Cl)ccc2Cl)s1)c1ccc([N+](=O)[O-])cc1 | 0 | 0 | 0 | 0 | 0
CCCN(CCC)C1=N/C(=C\c2ccco2)C(=O)N1c1ccccc1 | 71 | 0 | 0 | 64 | -4.9
CC(C)OC(=O)Cn1cnc2ccc(Br)cc2c1=O | 0 | 0 | 0 | 68 | 0
CCOC(=O)N1CCC(NC(=O)C2CCCCN2S(=O)(=O)c2ccc(F)cc2)CC1 (stereo not given) | 0 | 0 | 0 | 0 | 0
CCCCCC(=O)OC(CN1CCCCC1)CN1CCCC1=O (stereo not given) | 0 | 0 | 0 | 0 | 0
CCOC(=O)N1CCN(C(=O)CN(c2ccc(Cl)c(C(F)(F)F)c2)S(C)(=O)=O)CC1 | 0 | 0 | 0 | 56 | 0
COc1ccc(OC)c2[nH]c(=O)c(CCNS(=O)(=O)c3ccc(C)cc3)cc12 | 68 | 0 | 0 | 0 | -
CCc1nc(NCC2CCCO2)c(C#N)c2c1COC(C)(C)C2 (stereo not given) | - | - | - | - | 0
Cc1ccc(CCNC(=O)CN2C(=O)COc3ccccc32)cc1 | 59.4 | 0 | 0 | 89.1 | 0
C=CCSc1nnc2nc3c(nn12)c1cc(C)ccc1n3CC=C | 55.7 | 0 | 0 | 0 | 0
CCOC(=O)c1cccc(NC(=O)CSc2nnc(-c3cccnc3)n2C)c1 | 0 | 0 | 0 | 0 | 0
CCOC(=O)N1CCN(C(=O)CN(c2ccc(Oc3ccccc3)cc2)S(C)(=O)=O)CC1 | 86 | 0 | 0 | 70 | 0
COc1cc(-c2nnc(COC(=O)c3cc(C)nc4ccc(C)cc34)o2)cc(OC)c1OC | 88 | 0 | 0 | 90 | 0
NC(=O)CSc1nnc(-c2ccc(S(=O)(=O)N3CCOCC3)cc2)n1CC1CCCO1 (stereo not given) | 0 | 0 | 0 | 0 | 0
O=C(NCCN1CCOCC1)c1cc2sccc2n1Cc1ccc(Cl)cc1 | 69 | 0 | 0 | 70 | 0
COc1ccc(C2C(C(C)=O)=C(O)C(=O)N2CCc2c[nH]c3ccccc23)cc1OC (stereo not given) | 88.9 | 0 | 0 | 0 | 0
Cc1ccc(C(O)P(=O)(OC2CCCCC2)OC2CCCCC2)cc1 (stereo not given) | 62 | 0 | 0 | 89 | -4.2
SMILES | CYP2C9 inh | CYP2C9 act | CYP2C19 act | CYP2C19 inhib | Cav32 inh
COc1ccc(C/C(N)=N/OC(=O)Cc2ccc(OC)c(OC)c2)cc1 | 0 | 0 | 0 | 0 | 0
O=C(Nc1ccc(-c2csc(Nc3cccc(C(F)(F)F)c3)n2)cc1)c1cc([N+](=O)[O-])cc(C(F)(F)F)c1 | - | - | - | - | 0
CCOC(=O)[C@@H]1[C@H]2COc3ccccc3[C@@H]2N2C(=O)N(c3ccc(F)cc3)C(=O)[C@]12C | - | - | - | - | 0
Cc1cccc(N2CCN(C(=O)C3CCN(S(=O)(=O)c4cccnc4)CC3)CC2)c1C | 0 | 0 | 0 | 0 | 0
CCC(C)[C@H](NC(=O)NCc1ccc(Cl)cc1)C(=O)OC (stereo not given in full) | 0 | 0 | 0 | 52 | 0
O=C(CSc1nc2ccccc2[nH]1)Nc1ccc(F)c(F)c1 | 66 | 0 | 0 | 56 | -4.4
CCn1c(N2CCN(S(=O)(=O)c3ccccc3C(F)(F)F)CC2)nc2ccccc21 | 0 | 0 | 0 | 69 | 0
Nc1nc(-c2ccc(Br)s2)c(Br)s1 | 0 | 0 | 0 | 0 | 0

Assay outcomes: PubChem BioAssay, several laboratories
